Source: PubChem BioAssay (Tox21)
Several values for one entry are separate records, joined by “and”; a condition that tells them apart may be missing. Equal entries are not always repeated. Results filed as inconclusive are left out. Some compounds were tested as several samples or in several runs, with calls that do not always agree. Activity calls are given as the source filed them. Unless noted, calls come from the whole dose curve; as a rule, active = well fitted curve in the direction sought with a large enough effect in the repeat runs; inconclusive = weak or mixed curves; inactive = no such curve, though single readings can be large; an effect the other way counts as inactive or inconclusive.

How the values were obtained:
[1] = qHTS assay to identify small molecule agonists of the hypoxia (HIF-1) signaling pathway - cell viability counter screen (AID 1224844; calls by dose curve; note: nearly all actives have a fitted effect of over 50% in size; note: potency is the fitted concentration of half-maximal effect)
Summary of the method: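 Viability counter screen: HRE-bla ME-180 cells plated 5 hrs before compound addition, treated 17 hrs at 37C and 5% CO2, then CellTiter-Glo added after the FRET reporter read; luminescence after 30 min.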

[2] = qHTS assay to identify small molecule agonists of H2AX - cell viability counter screen (AID 1224847; calls by dose curve; note: nearly all actives have a fitted effect of over 30% in size; note: potency is the fitted concentration of half-maximal effect)
Summary of the method: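 Counter-screen for viability: CellTiter-Glo ATP luminescence read after 3 h compound treatment (15-point titration, 0.76% DMSO final) of CHO-K1 cells at 37C, with 30 min room-temperature reagent incubation.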

[3] = qHTS RealTime-Glo MT Cell Viability Assay in HEK293 cells - 32 hour (AID 1224868); note: nearly all actives have a fitted effect of over 50% in size; note: potency is the fitted concentration of half-maximal effect
Summary of the method: (§1)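 Viability tracked continuously by luminescence as live cells reduce a prosubstrate for NanoLuc; HEK293 cells preincubated 5 h, compound-treated at 37 C, and read at 0, 8, 16, 24, 32 and 40 h.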

[4] = A CellTox Green Cytotoxicity Assay to monitor cytotoxicity in HEK293 cells - 0 hour (AID 1224869); note: nearly all actives have a fitted effect of over 50% in size
Summary of the method: (§2)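 Dead-cell fluorescence measured kinetically: asymmetric cyanine dye, HEK293, 600 cells/well, 5 h settle, 23 nL cpd/DMSO, 37 C, reads 0–40 h every 8 h.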

[5] = qHTS RealTime-Glo MT Cell Viability Assay in HepG2 cells - 40 hour (AID 1224870); note: nearly all actives have a fitted effect of over 50% in size
Summary of the method: (§3)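 HepG2 cells (600/well) mixed with RealTime-Glo MT reagent, settled 5 h at 37 C/5% CO2 before compound addition. Nonlytic NanoLuc luminescence from viable-cell prosubstrate reduction read repeatedly during 40 h treatment at 37 C.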

[6] = A CellTox Green Cytotoxicity Assay to monitor cytotoxicity in HEK293 cells - 40 hour (AID 1224871); note: nearly all actives have a fitted effect of over 45% in size; note: potency is the fitted concentration of half-maximal effect
Summary of the method: as §2

[7] = qHTS RealTime-Glo MT Cell Viability Assay in HEK293 cells - 16 hour (AID 1224872); note: nearly all actives have a fitted effect of over 50% in size; note: potency is the fitted concentration of half-maximal effect
Summary of the method: as §1

[8] = qHTS RealTime-Glo MT Cell Viability Assay in HepG2 cells - 8 hour (AID 1224873); note: nearly all actives have a fitted effect of over 55% in size
Summary of the method: as §3

[9] = qHTS RealTime-Glo MT Cell Viability Assay in HEK293 cells - 40 hour (AID 1224874); conditions: RealTime-Glo luminescence; max response: stronger effect = lower value; note: nearly all actives have a fitted effect of over 50% in size; note: potency is the fitted concentration of half-maximal effect
Summary of the method: (§4)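 600 HEK293 cells per well, dispensed already mixed with RealTime-Glo MT reagents. Compound dosing came 5 h later. The same wells were read for luminescence at 0, 8, 16, 24, 32 and 40 h of exposure at 37 C.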

[10] = A CellTox Green Cytotoxicity Assay to monitor cytotoxicity in HEK293 cells - 24 hour (AID 1224875); note: nearly all actives have a fitted effect of over 45% in size; note: potency is the fitted concentration of half-maximal effect
Summary of the method: as §2

[11] = qHTS RealTime-Glo MT Cell Viability Assay in HepG2 cells - 32 hour (AID 1224877); note: nearly all actives have a fitted effect of over 55% in size; note: potency is the fitted concentration of half-maximal effect
Summary of the method: (§5)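 Viability was tracked continuously by NanoLuc luminescence from prosubstrate reduced by living HepG2 cells, at successive time points over 40 h of compound exposure. Cells with reagent were preincubated 5 h at 37 °C before compound addition.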

[12] = A CellTox Green Cytotoxicity Assay to monitor cytotoxicity in HepG2 cells - 24 hour (AID 1224878); note: nearly all actives have a fitted effect of over 45% in size
Summary of the method: (§6)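 First, HepG2 cells (600/well) mixed with reagent were plated; second, after 5 h at 37 C they received compounds via pintool; third, fluorescence was measured at 0 h through 40 h at 8 h intervals.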

[13] = A CellTox Green Cytotoxicity Assay to monitor cytotoxicity in HepG2 cells - 40 hour (AID 1224879); note: nearly all actives have a fitted effect of over 40% in size; note: potency is the fitted concentration of half-maximal effect
Summary of the method: as §6

[14] = qHTS RealTime-Glo MT Cell Viability Assay in HEK293 cells - 0 hour (AID 1224880); note: top concentration of the series differs between compounds; nearly all actives have a fitted effect of over 45% in size
Summary of the method: as §4

[15] = A CellTox Green Cytotoxicity Assay to monitor cytotoxicity in HepG2 cells - 16 hour (AID 1224876); note: nearly all actives have a fitted effect of over 45% in size
Summary of the method: as §6

[16] = qHTS assay to identify small molecule agonists of H2AX (AID 1224845; active = well fitted activation curve with a large enough effect in the signal ratio in the repeat runs, not every such curve was filed as active; the % refers to the signal ratio)
Summary of the method: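 Wild-type CHO-K1 cells, plated overnight, exposed 3hr at 37C to 15 concentrations (0.76% DMSO final). Lysed, then HTRF anti-pH2AX (S139) cryptate and anti-H2AX-d2 antibodies, 24 hr room temperature; 665/620 nm emission read.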

[17] = qHTS assay to identify small molecule agonists of the hypoxia (HIF-1) signaling pathway (AID 1224846; active = well fitted activation curve with a large enough effect in the signal ratio in the repeat runs, not every such curve was filed as active; the % refers to the signal ratio)
Summary of the method: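 Agonist mode reporter screen. ME-180 cells stably expressing bla under HRE control received test compounds in DMSO for 17 hrs (37C, 5% CO2), and beta-lactamase activity was then detected with the CCF4-AM FRET substrate.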

[18] = qHTS RealTime-Glo MT Cell Viability Assay in HepG2 cells - 24 hour (AID 1224867); note: nearly all actives have a fitted effect of over 50% in size
Summary of the method: as §5

[19] = qHTS assay to identify small molecule antagonists of the estrogen related receptor (ERR) signaling pathway from Tox21 library (AID 1224848); note: nearly all actives have a fitted effect of over 50% in size
Summary of the method: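 Compounds dissolved in DMSO are pin-transferred onto ERR reporter cells (2,000 per well) that have settled for 6 h at 37 C. Plates then incubate 18 h at 37 C before ONE-Glo luciferase reagent and a luminescence read 30 min later.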

[20] = qHTS assay to identify small molecule agonists of the estrogen related receptor (ERR) signaling pathway from Tox21 library (AID 1224849; calls by dose curve; note: nearly all actives have a fitted effect of over 15% in size); conditions: ERR reporter cell line, ONE-Glo luciferase, 18 h; at 42.5 µM (top of the series)
Summary of the method: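 Quantitative HTS in agonist format: NTP ERR cell line, compounds transferred in DMSO after 6 h plating, 18 h incubation at 37 C, ONE-Glo luminescence endpoint.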
% is set by controls: 0 for no effect and ±100 for the full control effect.

CC(C)(C)NC(=O)[C@@H]1CN(Cc2cccnc2)CCN1C[C@@H](O)C[C@@H](Cc1ccccc1)C(=O)N[C@H]1c2ccccc2C[C@H]1O
inactive: Potency [1] | Potency [2] | Potency [3] | Potency [4] | Potency [5] | Potency [6] | Potency [7] | Potency [8] | max response [9] 0.0575% and 0.362% | Potency [10] | Potency [11] | Potency [12] | Potency [13] | Potency [14]

COc1ccc(CCN(C)CCCC(C#N)(c2ccc(OC)c(OC)c2)C(C)C)cc1OC (stereo unspecified)
inactive: Potency [1] | Potency [2] | Potency [4] | Potency [6] | Potency [10] | Potency [15]
active: Potency [13] 48.9 µM

CCc1cc(C(C)(C)C)c(O)c(C(C)(C)C)c1
active: Potency [6] 21.9 µM | Potency [10] 21.9 µM
inactive: Potency [1] | Potency [3] | Potency [4] | Potency [5] | Potency [7] | Potency [8] | max response [9] 1.58% and -10.1% | Potency [13] | Potency [14]

C=C(C)C(=O)O
inactive: Potency [1] | Potency [2] | Potency [3] | Potency [4] | Potency [5] | Potency [6] | Potency [7] | Potency [8] | max response [9] -0.401% and 9.57% | Potency [10] | Potency [15] | Potency [12] | Potency [13] | Potency [14]

O=C1Nc2ccccc2C1(c1ccc(O)cc1)c1ccc(O)cc1
active: Potency [9] 49 µM
49 µM (active) and inactive: Potency [3]
inactive: Potency [16] | Potency [17] | Potency [18] | Potency [4] | Potency [5] | Potency [6] | Potency [7] | Potency [8] | max response [9] -14.8% | Potency [10] | Potency [13] | Potency [14]

O=C1NCC2(CCN(CCc3ccccc3)CC2)O1
inactive: Potency [1] | Potency [2] | Potency [3] | Potency [4] | Potency [6] | Potency [8] | max response [9] 2.88% | Potency [10] | Potency [13] | Potency [14]

CCC(C)(C)C(=O)O[C@H]1C[C@@H](C)C=C2C=C[C@H](C)[C@H](CC[C@@H]3C[C@@H](O)CC(=O)O3)[C@H]21
active: Potency [13] 24.5 µM and 9.52 µM
inactive: Potency [16] | Potency [17] | Potency [4] | Potency [6] | Potency [10]

CCCNC(C)C(=O)Nc1ccccc1C (stereo unspecified)
inactive: Potency [1] | Potency [2] | Potency [18] | Potency [3] | Potency [4] | Potency [5] | Potency [6] | Potency [7] | Potency [8] | max response [9] -3.34% | Potency [10] | Potency [15] | Potency [11] | Potency [12] | Potency [13] | Potency [14]

Nc1nc(=S)c2[nH]cnc2[nH]1
active: Potency [3] 23.9 µM and 19.5 µM | Potency [9] 21.3 µM and 19.5 µM and 26.8 µM
inactive: Potency [17] | Potency [18] | Potency [4] | Potency [5] | Potency [6] | Potency [8] | Potency [10] | Potency [15] | Potency [12] | Potency [13] | Potency [14]

O=C(O)CP(=O)(O)O
inactive: Potency [1] | Potency [2] | Potency [18] | Potency [3] | Potency [4] | Potency [5] | Potency [6] | Potency [7] | Potency [8] | max response [9] -6.08% | Potency [10] | Potency [15] | Potency [11] | Potency [13] | Potency [14]

Oc1ccc(Cl)cc1Cc1cc(Cl)ccc1O
active: Potency [2] 51.4 µM and 31.8 µM | Potency [3] 19.8 µM and 49 µM | Potency [7] 22.3 µM | Potency [9] 17.7 µM and 43.6 µM and 16.9 µM | Potency [11] 49.9 µM
54.9 µM (active) and inactive: Potency [1]
inactive: Potency [4] | Potency [6] | Potency [8] | Potency [10] | Potency [15] | Potency [12] | Potency [13] | Potency [14]

C1COC(NC(C2CC2)C2CC2)=N1
inactive: Potency [16] | Potency [19] | activity change, positive = activation [20] -1.34% | Potency [3] | Potency [4] | Potency [5] | Potency [6] | Potency [7] | Potency [8] | max response [9] 5.02% | Potency [10] | Potency [15] | Potency [11] | Potency [12] | Potency [13] | Potency [14]

CC(=O)OCCOCCOCCOC(C)=O
inactive: Potency [1] | Potency [2] | Potency [18] | Potency [3] | Potency [4] | Potency [5] | Potency [6] | Potency [8] | max response [9] 7.9% and 19.2% | Potency [10] | Potency [15] | Potency [11] | Potency [12] | Potency [13] | Potency [14]

CC1COc2c(N3CCN(C)CC3)c(F)cc3c(=O)c(C(=O)O)cn1c23 (stereo unspecified)
inactive: Potency [1] | Potency [2] | Potency [4] | Potency [6] | Potency [10] | Potency [12] | Potency [13]

Nc1nc2ccccc2[nH]1
inactive and 216 nM (active): Potency [13]
inactive: Potency [1] | Potency [2] | Potency [18] | Potency [3] | Potency [4] | Potency [5] | Potency [6] | Potency [7] | Potency [8] | max response [9] 0.0562% and 7.05% | Potency [10] | Potency [15] | Potency [14]
